Screens as filed in PubChem BioAssay.
This is a sample that favours compounds with a hit; in the whole collection about 2.4% have one here.
LT uptake inh: inhibitors of anthrax lethal toxin internalization; AID 912; Potency, µM (top dose mostly 40 µM), inactives show top-dose activity change, negative = inhibition, most hits filed as inhibitors; Cells, anthrax lethal toxin internalization, FRET ratio (460/530); 70,000 compounds, 0.67% hits; note: % is set by controls: 0 for no effect and ±100 for the full control effect; nearly all actives have a fitted effect of over 50% in size
AmpC nodet inh: inhibitors of E. coli AmpC beta-lactamase without detergent. P00811. AmpC nitrocefin hydrolysis, absorbance 480 nm, no detergent. Potency, µM (doses to about 28.7 µM), without a hit: at the highest dose activity change, negative = inhibition. 71,000 compounds, 1.8% hits; note: % of control where 0% means no effect
Target sequence (P00811 whole entry, looked up): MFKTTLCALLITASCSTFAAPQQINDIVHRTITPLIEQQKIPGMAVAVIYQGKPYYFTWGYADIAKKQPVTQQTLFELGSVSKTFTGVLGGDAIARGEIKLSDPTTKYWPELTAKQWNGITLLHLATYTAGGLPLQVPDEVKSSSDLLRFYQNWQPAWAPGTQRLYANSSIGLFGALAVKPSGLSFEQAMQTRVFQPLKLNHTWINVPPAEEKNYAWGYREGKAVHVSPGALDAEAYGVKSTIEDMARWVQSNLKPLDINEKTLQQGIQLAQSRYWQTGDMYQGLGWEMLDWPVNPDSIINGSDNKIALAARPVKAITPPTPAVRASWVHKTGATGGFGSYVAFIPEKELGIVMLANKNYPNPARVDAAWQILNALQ
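AmpC in 20 mM phosphate buffer pH 7.0 was preincubated 15 min at room temperature with compounds. Nitrocefin (800 uM stock) was then added and hydrolysis followed at 480 nm every 20 s for 4 min.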
SmPrx2 inh: Schistosoma mansoni Prx2 inhibition | S. mansoni Prx2 activity coupled to TGR/GSH (TGR is thioredoxin glutathione reductase), NADPH fluorescence loss, qHTS | Potency, µM | 65,000 compounds, 0.07% hits | AID 448
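Prx2 inhibition was measured as reduced NADPH consumption when electrons flowed from NADPH through TGR and glutathione to Prx2 and H2O2. Plates were read kinetically over 8 min; enzyme reagents were held at 4 deg C during dispensing.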
AmpC inh det: blocks E. coli AmpC beta-lactamase in presence of detergent | P00811 | purified AmpC, nitrocefin hydrolysis with detergent | Potency, µM (top dose mostly 28.7 µM), without a hit: at the highest dose activity change, negative = inhibition | 71,000 compounds, 0.09% hits | AID 584; active = well fitted curve in the direction sought with a large enough effect; inconclusive = small, poorly fitted or top-dose-only effect; note: % is set by controls: 0 for no effect and ±100 for the full control effect
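E. coli AmpC (5.3 nM) in 20 mM phosphate pH 7.0 with 0.01% Triton X-100, preincubated 15 min RT with compound; nitrocefin (2 uL of 800 uM stock) hydrolysis followed by 480 nm absorbance every 20 s over 4 min.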
* = called active by the depositor; ? = inconclusive; / = no result given; [ ] = another dose, or the depositor's remark. Unless noted, calls come from the whole dose curve. Potency is the fitted concentration of half-maximal effect.

SMILES | LT uptake inh | AmpC nodet inh | SmPrx2 inh | AmpC inh det
O=C(CN1C2CCC1CC(NC(=O)Nc1ccccc1)C2)NCc1ccco1 (stereo not drawn) | -11.1% | -4.0% | >57 | 0.9%
CCOC(=O)N1CCN(c2c(NCC3CCN(Cc4cccc(C)c4)CC3)c(=O)c2=O)CC1 | 11.6% | 3.98µM*[single pt active] | >57 | 14.9%
CC(=O)C1=C(C)NC(SCC(=O)c2cc(Cl)ccc2Cl)=C(C#N)C1c1ccco1 (stereo not drawn) | 10µM* | ? | / | -3.4%
CCC(C)N1CC23C=CC(O2)C(C(=O)OC)C3C1=O (stereo not drawn) | 9.9% | 3.98µM*[single pt active] | >57 | 12.5%
Cc1ccc(SC(C)c2nc(-c3ccncc3)no2)cc1 (stereo not drawn) | 10.3% | 73.3% | >57 | -2.7%
O=c1c2[nH]c3ccc(F)cc3c2ncn1CCN1CCN(Cc2ccccc2)CC1 | -10.2% | 3.16µM*[single pt active] | >57 | 9.9%
N=C(N)SCCc1ccc(OCc2ccc([N+](=O)[O-])cc2)cc1 | -19.4% | 15.8µM* | >57 | -6.9%
O=C(Nc1nc(-c2cccs2)cs1)c1ccc(Cl)s1 | 10µM* | ? | >57 | 12.3%
COc1cccc(C2CC(c3c(Cl)cccc3Cl)n3nc(N)nc3N2)c1 (stereo not drawn) | 3.5% | 3.98µM*[single pt active] | >57 | 13.0%
CCC(=O)N(Cc1cc2cc(C)c(C)cc2[nH]c1=O)C1CCCCC1 | -12.7% | 35.5% | >57 | 7.0%
COc1ccc(C(c2c(O)ccc3ccccc23)N2CCOCC2)c(OC)c1 (stereo not drawn) | 6.31µM* | 77.1% | >57 | 11.7%
CSCCC(NC(=O)c1ccco1)C(=O)OCC(=O)Nc1sccc1C#N (stereo not drawn) | -3.9% | 4.8% | >57 | -6.4%
COc1ccc(-n2nnc3c(=O)n(Cc4ccccc4C)cnc32)cc1 | -4.3% | -10.1% | >57 | -0.1%
CCOC(=O)c1ccc2ncc(C(=O)OCC)c(NCCN(C)C)c2c1 | 1.5% | 3.16µM*[single pt active] | >57 | 13.6%
O=C(CN1C(=O)C2C3C=CC(C3)C2C1=O)Nc1ccc2nccnc2c1 (stereo not drawn) | 7.1% | 3.98µM*[single pt active] | >57 | 12.9%
O=C(OC1CCN(CCCl)CC1)C(c1ccccc1)c1ccccc1 | ? | 60.6% | >57 | -0.1%
Cc1noc(C)c1-c1cc(N2CCN(C)CC2)ncn1 | 0.3% | 10.6% | >57 | 7.8%
CCCN1CCN(C(=O)C2CCN(S(=O)(=O)c3ccc4c(c3)oc(=O)n4C)CC2)CC1 | ? | 3.98µM*[single pt active] | >57 | 11.2%
O=C1CC(c2ccc(Cl)cc2)n2nc(N3C(=O)c4ccccc4C3=O)nc2N1 (stereo not drawn) | -8.2% | 7.7% | >57 | 1.5%
COP(=S)(OC)Oc1ccc([N+](=O)[O-])cc1 | 19.1% | -4.4% | / | 11.4%
Cc1sc(NC(=O)c2ccco2)nc1-c1ccc2c(c1)CC(C)N2C(=O)C1CC1 (stereo not drawn) | 10µM* | 78.5% | >57 | -3.7%
COC(=O)c1ccc(C2C(C#N)=C(N)Oc3cc(C)n(C)c(=O)c32)cc1 (stereo not drawn) | ? | 5.6% | >57 | 13.2%
COc1ccc(N2CCN(Cc3cc(=O)oc4cc5c(cc34)CCCC5)CC2)cc1 | 4.4% | ? | >57 | -3.7%
O=C(Cn1c(NCCCO)nc2ccccc21)c1cccs1 | 7.3% | 3.16µM*[single pt active] | >57 | 8.3%
COc1ccc(-n2c(=O)c(C)nc3cnc(Oc4cccc(Cl)c4)nc32)cc1 | 3.6% | 91.8% | >57 | -1.5%
SMILES | LT uptake inh | AmpC nodet inh | SmPrx2 inh | AmpC inh det
CC(=O)c1cccc(NC(=O)c2ccc(NS(C)(=O)=O)cc2)c1 | 0.2% | -3.0% | >57 | -2.8%
Cc1ccc(N2C(=O)c3ccc(C(=O)NCCN4CCOCC4)cc3C2=O)cc1 | -21.2% | 52.9% | >57 | -2.4%
O=C(Cn1nc(Cc2cccnc2)c2ccccc2c1=O)Nc1ccc2c(c1)OCO2 | -16.7% | 3.98µM*[single pt active] | >57 | 14.0%
COCNc1nc(OCC#N)nc(N(C)C)n1 | -7.4% | -10.2% | >57 | 10.1%
Cc1c(N=CN2CCOCC2)c(=O)n(C)c(=O)n1C | -3.2% | 1.4% | >57 | 1.3%
CCOc1ccccc1-n1nnnc1SCC(=O)Nc1cc2oc3ccccc3c2cc1OC | ? | 6.31µM* | >57 | -3.2%
Cc1cc(C(=O)CSc2nn(-c3ccccc3)c(=S)s2)c(C)n1Cc1ccco1 | ? | 12.6µM* | >57 | -0.8%
CCCCOC(=O)C1[C@H]2C(=O)N(CCc3ccccc3)C[C@]23C=C[C@H]1O3 (stereo partly drawn) | 12.2% | 17.1% | >57 | -1.0%
COC(=O)c1ccc(-c2nc3ccccc3o2)cc1 | -21.1% | 18.8% | >57 | -2.8%
O=S(=O)(Nc1nccs1)c1cc(Cl)ccc1Cl | 1.7% | 10µM*[single pt active] | >57 | -5.3%
COc1ccc(NC(=O)Nc2nnc(N3CCC(C)CC3)s2)cc1OC | -1.0% | 3.98µM*[single pt active] | >57 | 18.1%
O=C(NC1CCCC1)c1cnn2c(C(F)(F)F)cc(-c3ccco3)nc12 | -26.5% | 39.3% | >57 | -5.4%
CCCN(CCC)CCCNC(=O)c1cc2c(=O)n(C)c3ccccc3c2n1C | 3.16µM* | 18.4% | >57 | 17.1%
OCCN1CCN(c2ncnc3ccc(Br)cc23)CC1 | -4.1% | 3.98µM*[single pt active] | >57 | 12.7%
c1ccc2c(c1)oc1c(NCCCn3ccnc3)ncnc12 | 14.8% | 5.6% | >57 | -2.0%
Cc1[nH]c2ccccc2c1NC(=O)CN1CCN(Cc2ccc3c(c2)OCO3)CC1 | -27.2% | 42.6% | >57 | 11.4%
CCC(C)(c1ccc(C(=O)OC)s1)c1ccc(C(=O)OC)s1 | ? | 18.0% | / | 6.2%
CS(=O)(=O)N1CCC[C@@]2(CCN(Cc3ccccc3)C2)C1 | -9.2% | 27.8% | >57 | -4.4%
CCOC(=O)CSCc1nc(-c2ccc(Cl)cc2)oc1C | ? | 3.98µM*[single pt active] | >57 | 25.4%
COc1cccc(Cn2nnc(C(=O)Nc3ccc(C)cc3)c2N)c1 | 1.2% | 3.98µM*[single pt active] | >57 | 12.1%
O=C(O)c1ccccc1-c1c2cc(Br)c(=O)cc-2oc2[c]([Hg])c(O)c(Br)cc12 | ? | -16.8%[12.8 µM] | 0.0366* | -3.3%[12.8 µM]
COc1ccc(Cl)cc1NC(=O)CSc1ncnc2c1oc1ccccc12 | ? | 12.6µM*[single pt active] | >57 | -2.6%
COc1ccc(-c2nc(CS(=O)CC(=O)NCc3ccco3)c(C)o2)cc1 (stereo not drawn) | 5.0% | 3.98µM*[single pt active] | >57 | 9.9%
COc1ccc(C)cc1NC(=O)c1nnn(Cc2cc(C)ccc2C)c1N | -7.9% | 3.98µM*[single pt active] | / | 10.9%
COC(=O)C(CC(=O)c1ccc(Br)cc1)n1ccnc1 (stereo not drawn) | 12.6µM* | 7.0% | >57 | -4.1%
SMILES | LT uptake inh | AmpC nodet inh | SmPrx2 inh | AmpC inh det
O=c1cc(-c2ccccc2O)oc2c(O)c(O)ccc12 | ? | ? | ? | -6.8%
Cn1nc(OCC(N)=O)ccc1=O | -5.9% | 4.6% | >57 | -5.2%
Cc1nn(-c2ccccc2)c2sc(C(=O)N(CC(=O)NC(C)(C)C)Cc3ccco3)cc12 | 12.6µM* | 77.2% | >57 | -6.1%
O=C(NCc1ccccc1)C1CCCN(S(=O)(=O)c2cccnc2)C1 (stereo not drawn) | -5.6% | 0.4% | >57 | -2.0%
CC(=O)C1=C(C)NC(SCC(=O)c2ccc(Cl)c(Cl)c2)=C(C#N)C1c1ccco1 (stereo not drawn) | ? | -3.5% | / | 6.3%
Cn1cc(Cl)c(C(=O)N(Cc2ccccc2)c2ccccn2)n1 | 4.7% | 3.98µM*[single pt active] | >57 | 20.6%
